{"source": "PubChem BioAssay (NCATS)", "key": {"[1]": {"target": "Calcium and integrin-binding protein 1 (Homo sapiens) (UniProt Q99828)", "sequence (Q99828 whole entry, looked up)": "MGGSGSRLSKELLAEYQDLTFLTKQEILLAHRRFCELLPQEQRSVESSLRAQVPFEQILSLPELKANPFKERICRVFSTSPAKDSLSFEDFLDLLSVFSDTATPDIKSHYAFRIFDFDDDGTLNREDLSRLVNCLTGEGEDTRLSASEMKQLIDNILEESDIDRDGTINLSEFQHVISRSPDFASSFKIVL", "test": "Primary qHTS for Identification of Calcium Integrin Binding Protein 1 (CIB1) Competitor (AID 1508620); note: top concentration of the series differs between compounds", "outline": "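Fluorescence polarization competition: GST-tagged CIB1 (1 uM final) preincubated with compound 15 min at room temperature, then FITC-labelled alphaIIb peptide (100 nM final) added. After 15 min at room temperature, polarization read at Ex 480/Em 540.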"}, "[2]": {"target": "Cytochrome P450 2D6 (Homo sapiens) (UniProt P10635)", "sequence (P10635 whole entry, looked up)": "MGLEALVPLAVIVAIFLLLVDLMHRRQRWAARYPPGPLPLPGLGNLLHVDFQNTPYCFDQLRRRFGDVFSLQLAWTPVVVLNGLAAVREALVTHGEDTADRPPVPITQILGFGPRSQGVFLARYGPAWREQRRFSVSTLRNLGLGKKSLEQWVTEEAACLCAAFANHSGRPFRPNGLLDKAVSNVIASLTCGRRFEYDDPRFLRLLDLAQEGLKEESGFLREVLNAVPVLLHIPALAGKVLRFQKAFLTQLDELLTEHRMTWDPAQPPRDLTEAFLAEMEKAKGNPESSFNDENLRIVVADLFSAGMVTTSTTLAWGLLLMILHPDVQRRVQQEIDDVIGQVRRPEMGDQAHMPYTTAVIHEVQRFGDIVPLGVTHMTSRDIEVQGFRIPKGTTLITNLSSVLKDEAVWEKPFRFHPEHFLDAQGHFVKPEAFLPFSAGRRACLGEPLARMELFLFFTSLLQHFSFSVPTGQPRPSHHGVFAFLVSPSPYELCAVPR", "test": "Cytochrome P450 family 2 subfamily D member 6 (CYP2D6) small molecule antagonists: luciferase biochemical (cell-free) qHTS assay (AID 1645840; active = well fitted curve in the direction sought with a large enough effect in the repeat runs; an effect the other way counts as inactive or inconclusive; note: nearly all actives have a fitted effect of over 55% in size; note: potency is the fitted concentration of half-maximal effect)", "outline": "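P450-Glo luminescent screen: recombinant CYP2D6 enzyme–proluciferin substrate mix preincubated with compound 10 min at room temperature, then NADPH regeneration added for 1 h at room temperature. Detection reagent added for 20 min; luciferin light read as relative luminescence units.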"}, "[3]": {"test": "Counterscreen qHTS for small molecule stabilizers of the endoplasmic reticulum resident proteome: GLuc-NoTag assay (AID 1508627); note: potency is the fitted concentration of half-maximal effect", "conditions": "Gaussia luciferase NoTag secretion counterscreen, luminescence; thapsigargin 100 nM for final 4 h", "outline": "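SH-SY5Y cells stably expressing constitutively secreted GLuc without SERCaMP tag, exposed to compound for 19 hr, then to 100 nM thapsigargin for 4 hr at 37C. Medium luciferase was read by coelenterazine luminescence without lysis.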"}, "[4]": {"test": "Confirmatory qHTS for small molecule stabilizers of the endoplasmic reticulum resident proteome: Secreted ER Calcium Modulated Protein (SERCaMP) assay (AID 1508628); note: series mostly up to about 76 µM; nearly all actives have a fitted effect of over 40% in size", "outline": "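SH-SY5Y cells stably expressing GLuc-SERCaMP, treated 16 h with compound (primary 1.53, 7.67, 38.3 uM; confirmation 11 concentrations, up to 76.6 uM), then 100 nM thapsigargin for 4 h. Secreted Gaussia luciferase in medium read by coelenterazine luminescence.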"}, "[5]": {"test": "Cell Viability qHTS for small molecule stabilizers of the endoplasmic reticulum resident proteome (AID 1508629);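 note: potency is the fitted concentration of half-maximal effect; compound exposure about 46 h in total before the viability read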", "conditions": "cell viability counter-screen, 100 nM thapsigargin for final 4 h"}}, "note": "Where “and” joins values, the source holds several entries; their conditions need not be identical. Equal entries are not always repeated. Records with an inconclusive call do not appear. A call without a number means that no potency is given here. Calls of active or inactive are those of the source. Unless noted, calls come from the whole dose curve; as a rule, active = well fitted curve in the direction sought with a large enough effect; inconclusive = small, poorly fitted or top-dose-only effect, or another doubt; inactive = no such curve, though single readings can be large; an effect the other way counts as inactive or inconclusive.", "data": [{"compound": "CC1(C)C(=O)N2c3ccccc3[C@]3(CC(n4cnc5ccccc5c4=O)C(=O)O3)[C@H]2N1O", "note": "(some centres not stated)", "values": [{"measurement": "Potency", "setting": "[1]", "value": "inactive"}]}, {"compound": "NCc1c[nH]c(=S)n1C1CCc2c(F)cc(F)cc2C1", "note": "(configuration not stated)", "values": [{"measurement": "Potency", "setting": "[1]", "value": "inactive"}, {"measurement": "Potency", "setting": "[2]", "value": "3.79 µM (active)"}]}, {"compound": "COc1ccc(C[C@H](N)C(=O)N[C@H]2[C@@H](O)[C@H](n3cnc4c(N(C)C)ncnc43)O[C@@H]2CO)cc1", "values": [{"measurement": "Potency", "setting": "[1]", "value": "inactive"}, {"measurement": "Potency", "setting": "[2]", "value": "inactive"}]}, {"compound": "CNC(=O)COC(=O)NCCC1CCN(c2cccc(C)n2)CC1", "values": [{"measurement": "Potency", "setting": "[1]", "value": "inactive"}, {"measurement": "Potency", "setting": "[2]", "value": "inactive"}]}, {"compound": "O=C1N(CC2CCCCN2)CCN1c1ccccc1", "note": "(configuration not stated)", "values": [{"measurement": "Potency", "setting": "[1]", "value": "inactive"}, {"measurement": "Potency", "setting": "[2]", "value": "15.1 µM (active)"}]}, {"compound": "Cc1nc2c(-c3cnc(N)nc3)nc(N3CCOCC3)nc2n1C(C)C", "values": [{"measurement": "Potency", "setting": "[1]", "value": "inactive"}, {"measurement": "Potency", "setting": "[2]", "value": "inactive"}]}, {"compound": "CCOC(=O)c1c(C)nn(-c2cccc([N+](=O)[O-])c2)c1C", "values": [{"measurement": "Potency", "setting": "[1]", "value": "inactive"}, {"measurement": "Potency", "setting": "[2]", "value": "8.49 µM (active)"}]}, {"compound": "CNC(=O)c1ccc2cc([C@@]3(O)CCn4cncc43)ccc2c1", "values": [{"measurement": "Potency", "setting": "[1]", "value": "inactive"}, {"measurement": "Potency", "setting": "[2]", "value": "12 µM (active)"}]}, {"compound": "COc1ccccc1-n1c(SCC(=O)Nc2nc3ccc(C)cc3s2)nc2c(c1=O)SCC2", "values": [{"measurement": "Potency", "setting": "[1]", "value": "inactive"}, {"measurement": "Potency", "setting": "[2]", "value": "inactive"}]}, {"compound": "c1ccc(C(OC2CCN(CCCc3nn[nH]n3)CC2)c2ccccc2)cc1", "values": [{"measurement": "Potency", "setting": "[1]", "value": "inactive"}, {"measurement": "Potency", "setting": "[2]", "value": "6.01 µM (active)"}]}, {"compound": "CN1CCC(c2c[nH]c3ccc(NC(=O)c4ccc(F)cc4)cc23)CC1", "values": [{"measurement": "Potency", "setting": "[1]", "value": "inactive"}, {"measurement": "Potency", "setting": "[2]", "value": "16.9 µM (active)"}]}, {"compound": "FC(F)(F)c1cc(C(F)(F)F)c2ccc3nc(-c4nnco4)cn3c2n1", "values": [{"measurement": "Potency", "setting": "[1]", "value": "inactive"}, {"measurement": "Potency", "setting": "[2]", "value": "inactive"}]}, {"compound": "CN(C)c1cccc(-c2c3c(=O)n(-c4ccccc4Cl)[nH]c3cc(=O)n2C)c1", "values": [{"measurement": "Potency", "setting": "[1]", "value": "inactive"}, {"measurement": "Potency", "setting": "[2]", "value": "inactive"}]}, {"compound": "CC(C)Nc1cc(-c2c[nH]c(C(=O)N[C@H](CO)c3cccc(Cl)c3)c2)c(Cl)cn1", "values": [{"measurement": "Potency", "setting": "[1]", "value": "inactive"}, {"measurement": "Potency", "setting": "[2]", "value": "19 µM (active)"}]}, {"compound": "N#Cc1ccc2[nH]c(O)c(-c3ccc(CN4CCOCC4)cn3)c2c1", "values": [{"measurement": "Potency", "setting": "[1]", "value": "inactive"}, {"measurement": "Potency", "setting": "[2]", "value": "12 µM (active) and 6.74 µM (active)"}]}, {"compound": "CC1(C)OC(=O)C(OCC2CC2)=C1c1ccc(S(C)(=O)=O)cc1", "values": [{"measurement": "Potency", "setting": "[1]", "value": "inactive"}, {"measurement": "Potency", "setting": "[2]", "value": "inactive"}]}, {"compound": "CC1(C)C(=O)C(C)(C)c2cc(C(=O)Nc3ccc(C(=O)O)cc3)ccc21", "values": [{"measurement": "Potency", "setting": "[1]", "value": "inactive"}, {"measurement": "Potency", "setting": "[2]", "value": "inactive"}]}, {"compound": "Nc1nc(CC(=O)Nc2ccc(CCNCC(O)c3ccccc3)cc2)cs1", "note": "(configuration not stated)", "values": [{"measurement": "Potency", "setting": "[1]", "value": "inactive"}, {"measurement": "Potency", "setting": "[2]", "value": "0.477 µM (active)"}]}, {"compound": "Cc1cc(N2CCCCC2)nc2ccccc12", "values": [{"measurement": "Potency", "setting": "[1]", "value": "inactive"}, {"measurement": "Potency", "setting": "[2]", "value": "10.7 µM (active)"}]}, {"compound": "CCC(CC)n1ccc2c(C(=O)NCc3c(C)cc(C)[nH]c3=O)cc(C#N)cc21", "values": [{"measurement": "Potency", "setting": "[1]", "value": "inactive"}, {"measurement": "Potency", "setting": "[2]", "value": "inactive"}]}, {"compound": "O=S(=O)(NC1CCNCC1)c1cc(S(=O)(=O)c2ccccc2)ccc1C(F)(F)F", "values": [{"measurement": "Potency", "setting": "[1]", "value": "inactive"}, {"measurement": "Potency", "setting": "[2]", "value": "inactive"}]}, {"compound": "CC1(C)CCC(C)(C)c2cc([C@@H](O)C(=O)Nc3ccc(C(=O)O)cc3F)ccc21", "values": [{"measurement": "Potency", "setting": "[1]", "value": "inactive"}, {"measurement": "Potency", "setting": "[2]", "value": "inactive"}]}, {"compound": "CCOC(=O)Nc1nc2ccccc2[nH]1", "values": [{"measurement": "Potency", "setting": "[1]", "value": "inactive"}, {"measurement": "Potency", "setting": "[2]", "value": "3.79 µM (active)"}]}, {"compound": "COC(=O)[C@H](CC1C=NC=N1)NCC12CC3CC(CC(C3)C1)C2", "note": "(some centres not stated)", "values": [{"measurement": "Potency", "setting": "[1]", "value": "inactive"}, {"measurement": "Potency", "setting": "[2]", "value": "inactive"}]}, {"compound": "CCCCNC(=O)[C@@H]1Cc2ccccc2N1C(=O)[C@@H](N)CC", "values": [{"measurement": "Potency", "setting": "[1]", "value": "inactive"}, {"measurement": "Potency", "setting": "[2]", "value": "inactive"}]}, {"compound": "N[C@@H](CC(=O)N1CCn2c(nnc2C(F)(F)F)C1)Cc1[nH]nc2c(F)c(F)ccc12", "values": [{"measurement": "Potency", "setting": "[1]", "value": "inactive"}, {"measurement": "Potency", "setting": "[2]", "value": "inactive"}]}, {"compound": "Cc1onc(-c2ccccc2)c1C(=O)N[C@@H]1C(=O)N2[C@@H]1SC(C)(C)[C@@H]2C(=O)O", "values": [{"measurement": "Potency", "setting": "[1]", "value": "inactive"}, {"measurement": "Potency", "setting": "[2]", "value": "inactive"}]}, {"compound": "COCCCNCC1COc2ccccc2O1", "note": "(configuration not stated)", "values": [{"measurement": "Potency", "setting": "[1]", "value": "inactive"}, {"measurement": "Potency", "setting": "[2]", "value": "9.52 µM (active)"}]}, {"compound": "COCCN(C)Cc1ccc2nc3sc(C(=O)N(C)C4CCCCC4)cn3c2c1", "values": [{"measurement": "Potency", "setting": "[1]", "value": "inactive"}, {"measurement": "Potency", "setting": "[2]", "value": "inactive"}]}, {"compound": "CCOc1ccc(C(Nc2ccccn2)c2ccc3ccc(C)nc3c2O)cc1C", "note": "(configuration not stated)", "values": [{"measurement": "Potency", "setting": "[1]", "value": "inactive"}, {"measurement": "Potency", "setting": "[2]", "value": "inactive"}]}, {"compound": "O=C1C[C@@H](c2ccc(O)cc2)Oc2cc(O)ccc21", "values": [{"measurement": "Potency", "setting": "[1]", "value": "inactive"}, {"measurement": "Potency", "setting": "[2]", "value": "inactive"}]}, {"compound": "Nc1ncnc2c1ncn2[C@H]1CCCO1", "values": [{"measurement": "Potency", "setting": "[1]", "value": "inactive"}, {"measurement": "Potency", "setting": "[2]", "value": "inactive"}]}, {"compound": "O=C(O)[C@H]1CCCC[C@H]1C(=O)N1CCc2ccccc2[C@H]1CN1C(=O)c2ccccc2C1=O", "values": [{"measurement": "Potency", "setting": "[1]", "value": "inactive"}, {"measurement": "Potency", "setting": "[2]", "value": "inactive"}]}, {"compound": "CCn1nnnc1NCc1ccc(C(C)C)cc1", "values": [{"measurement": "Potency", "setting": "[1]", "value": "inactive"}, {"measurement": "Potency", "setting": "[2]", "value": "inactive"}]}, {"compound": "O=C1CC(c2ccc([N+](=O)[O-])cc2)=NN1c1ccccc1", "values": [{"measurement": "Potency", "setting": "[1]", "value": "inactive"}, {"measurement": "Potency", "setting": "[2]", "value": "inactive"}]}, {"compound": "CCNC(=O)[C@H]1O[C@H](n2cnc3c(NCC(c4ccccc4)c4ccccc4)nc(C(=O)NCCNC(=O)NC4CCN(c5ccccn5)CC4)nc32)[C@H](O)[C@@H]1O", "values": [{"measurement": "Potency", "setting": "[1]", "value": "inactive"}, {"measurement": "Potency", "setting": "[2]", "value": "23.9 µM (active)"}]}, {"compound": "NC(Cc1c[nH]c2ccccc12)C(=O)NC(CCC(=O)O)C(=O)O", "note": "(configuration not stated)", "values": [{"measurement": "Potency", "setting": "[1]", "value": "inactive"}, {"measurement": "Potency", "setting": "[2]", "value": "inactive"}]}, {"compound": "CC(C)c1ccc(CC(=O)N2CCC[C@@H](c3cccc(OC(C)(C)C(=O)O)c3)C2)cc1", "values": [{"measurement": "Potency", "setting": "[1]", "value": "inactive"}, {"measurement": "Potency", "setting": "[2]", "value": "inactive"}]}, {"compound": "CCOC(=O)[C@H](CCc1ccccc1)CC1(C(=O)N[C@H]2CCc3ccccc3N(CC(=O)O)C2=O)CCCC1", "values": [{"measurement": "Potency", "setting": "[1]", "value": "inactive"}, {"measurement": "Potency", "setting": "[2]", "value": "inactive"}]}, {"compound": "O=C(O)c1n[nH]c2c1C[C@H]1C[C@@H]21", "values": [{"measurement": "Potency", "setting": "[1]", "value": "inactive"}, {"measurement": "Potency", "setting": "[2]", "value": "inactive"}]}, {"compound": "COC(=O)C1=C(C)NC(C)=C(C(=O)OCCCN2CCC(c3ccccc3)(c3ccccc3)CC2)[C@H]1c1cccc([N+](=O)[O-])c1", "values": [{"measurement": "Potency", "setting": "[3]", "value": "39.8 µM (active) and 44.7 µM (active)"}, {"measurement": "outcome", "setting": "[4]", "value": "inactive"}, {"measurement": "Potency", "setting": "[5]", "value": "25.1 µM (active) and 28.2 µM (active)"}]}]}
